The full list was thinned out, with the strongest signals kept by preference.
Tests used:
Assay in all cases: glycan array binding signal (z-score within array); higher = stronger binding
Conditions in all cases: glycan notation: IUPAC condensed, linker removed
[1] = target: Gal(b1-4)GlcNAc(b1-3)Gal(b1-4)GlcNAc(b1-3)Gal(b1-4)GlcNAc(b1-3)Gal(b1-4)GlcNAc(b1-2)[Gal(b1-4)GlcNAc(b1-3)Gal(b1-4)GlcNAc(b1-3)Gal(b1-4)GlcNAc(b1-3)Gal(b1-4)GlcNAc(b1-6)]Man(a1-6)[Gal(b1-4)GlcNAc(b1-3)Gal(b1-4)GlcNAc(b1-3)Gal(b1-4)GlcNAc(b1-3)Gal(b1-4)GlcNAc(b1-2)Man(a1-3)]Man(b1-4)GlcNAc(b1-4)[Fuc(a1-6)]GlcNAc
In short: (§1)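 Glycan array data were curated from 3228 arrays in the Consortium for Functional Glycomics database and kept only where the protein sequence was available. Glycan names were converted to IUPAC-condensed notation, and columns mapping to the same glycan were averaged. The binding signal is a within-array Z-score, averaged across arrays of the same protein sequence at different concentrations or buffers and across linkers. Negative Z-scores can be read as non-binding.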

[2] = target: Gal(b1-4)GlcNAc(b1-3)Gal(b1-4)GlcNAc(b1-3)Gal(b1-4)GlcNAc(b1-3)Gal(b1-4)GlcNAc(b1-3)Gal(b1-4)GlcNAc(b1-2)[Gal(b1-4)GlcNAc(b1-3)Gal(b1-4)GlcNAc(b1-3)Gal(b1-4)GlcNAc(b1-3)Gal(b1-4)GlcNAc(b1-3)Gal(b1-4)GlcNAc(b1-6)]Man(a1-6)[Gal(b1-4)GlcNAc(b1-3)Gal(b1-4)GlcNAc(b1-3)Gal(b1-4)GlcNAc(b1-3)Gal(b1-4)GlcNAc(b1-3)Gal(b1-4)GlcNAc(b1-2)Man(a1-3)]Man(b1-4)GlcNAc(b1-4)[Fuc(a1-6)]GlcNAc
In short: as §1

[3] = target: Gal3S(b1-3)[Fuc(a1-4)]GlcNAc
In short: as §1

[4] = target: Gal3S(b1-4)Glc
In short: as §1

[5] = target: Gal3S(b1-4)[Fuc(a1-3)]GlcNAc6S
In short: as §1

[6] = target: Gal6S(b1-4)Glc
In short: as §1

[7] = target: GalNAc(a1-3)GalNAc
In short: as §1

[8] = target: Glc(a1-4)Glc
In short: as §1

[9] = target: GlcNAc(b1-2)Man(a1-3)[GlcNAc(b1-2)Man(a1-6)]Man(b1-4)GlcNAc(b1-4)GlcNAc
In short: as §1

[10] = target: GlcNAc(b1-3)Gal(b1-3)GalNAc
In short: as §1

[11] = target: GlcNAc(b1-3)Gal(b1-4)GlcNAc(b1-3)Gal(b1-4)GlcNAc(b1-3)Gal(b1-4)GlcNAc(b1-3)Gal(b1-4)GlcNAc(b1-2)Man(a1-3)[GlcNAc(b1-3)Gal(b1-4)GlcNAc(b1-3)Gal(b1-4)GlcNAc(b1-3)Gal(b1-4)GlcNAc(b1-3)Gal(b1-4)GlcNAc(b1-2)Man(a1-6)]Man(b1-4)GlcNAc(b1-4)[Fuc(a1-6)]GlcNAc
In short: as §1

[12] = target: GlcNAc(b1-4)GlcNAc(b1-4)GlcNAc
In short: as §1

[13] = target: Man(a1-2)Man(a1-3)[Man(a1-6)]Man(a1-6)[Man(a1-2)Man(a1-3)]Man(b1-4)GlcNAc(b1-4)GlcNAc
In short: as §1

[14] = target: Man(a1-3)[Man(a1-6)]Man(a1-6)[Man(a1-3)]Man
In short: as §1

[15] = target: Neu5Ac(a2-3)Gal(b1-4)GlcNAc(b1-3)Gal(b1-4)GlcNAc(b1-6)[Gal(b1-3)]GalNAc
In short: as §1

[16] = target: Neu5Ac(a2-3)Gal(b1-4)[Fuc(a1-3)]GlcNAc
In short: as §1

[17] = target: Neu5Ac(a2-3)Gal(b1-4)[Fuc(a1-3)]GlcNAc(b1-6)[Neu5Ac(a2-3)Gal(b1-3)]GalNAc
In short: as §1

[18] = target: Neu5Ac(a2-6)Gal(b1-4)GlcNAc
In short: as §1

[19] = target: Neu5Ac(a2-6)Gal(b1-4)GlcNAc(b1-2)Man(a1-3)[Neu5Ac(a2-6)Gal(b1-4)GlcNAc(b1-2)Man(a1-6)]Man(b1-4)GlcNAc(b1-4)[Fuc(a1-6)]GlcNAc
In short: as §1

[20] = target: Neu5Ac(a2-6)Gal(b1-4)GlcNAc(b1-2)Man(a1-6)[Gal(b1-4)GlcNAc(b1-2)Man(a1-3)]Man(b1-4)GlcNAc(b1-4)GlcNAc
In short: as §1

[21] = target: Neu5Ac(a2-6)Gal(b1-4)GlcNAc(b1-3)Gal(b1-4)GlcNAc
In short: as §1

[22] = target: Neu5Ac(a2-6)GalNAc(b1-4)GlcNAc
In short: as §1

[23] = target: Neu5Ac(a2-6)GlcNAc(b1-4)GlcNAc
In short: as §1

[24] = target: Neu5Ac(a2-8)Neu5Ac(a2-8)Neu5Ac(a2-3)[GalNAc(b1-4)]Gal(b1-4)Glc
In short: as §1

[25] = target: Neu5Ac(b2-6)Gal(b1-4)GlcNAc
In short: as §1

[26] = target: Neu5Ac9Ac(a2-3)Gal(b1-3)GlcNAc
In short: as §1

[27] = target: Neu5Ac9Ac(a2-3)Gal(b1-4)GlcNAc
In short: as §1

[28] = target: Neu5Gc(a2-3)Gal(b1-3)[Fuc(a1-4)]GlcNAc
In short: as §1

[29] = target: Neu5Gc(a2-6)GalNAc
In short: as §1

B1: rMpL (Macrolepiota procera) (protein)
chain: MSTQVSSGRTYKITNVIAGTVIDLSGEDNKSIIGYPYHSGKNQQWTFNWTGKAWTLRSASSGSYLGIEGTPAGGTRLVAVNDPFEWHIWRDEANENAFRIFVPFTNYNLDLSGYGDTTPGTPVQLWWTWEGLHQTWTIDRP
glycan array binding signal (z-score) [1]: 4.7 | glycan array binding signal (z-score) [2]: 4.6 | glycan array binding signal (z-score) [3]: -0.271 | glycan array binding signal (z-score) [4]: -0.325 | glycan array binding signal (z-score) [5]: -0.333 | glycan array binding signal (z-score) [6]: -0.233 | glycan array binding signal (z-score) [7]: -0.265 | glycan array binding signal (z-score) [8]: -0.289 | glycan array binding signal (z-score) [9]: -0.322 | glycan array binding signal (z-score) [10]: -0.302 | glycan array binding signal (z-score) [11]: -0.17 | glycan array binding signal (z-score) [12]: -0.382 | glycan array binding signal (z-score) [13]: -0.35 | glycan array binding signal (z-score) [14]: -0.268 | glycan array binding signal (z-score) [15]: -0.198 | glycan array binding signal (z-score) [16]: -0.32 | glycan array binding signal (z-score) [17]: -0.185 | glycan array binding signal (z-score) [18]: -0.358 | glycan array binding signal (z-score) [19]: -0.168 | glycan array binding signal (z-score) [20]: 0.028 | glycan array binding signal (z-score) [21]: -0.363 | glycan array binding signal (z-score) [22]: -0.425 | glycan array binding signal (z-score) [23]: -0.364 | glycan array binding signal (z-score) [24]: -0.174 | glycan array binding signal (z-score) [25]: -0.33 | glycan array binding signal (z-score) [26]: -0.374 | glycan array binding signal (z-score) [27]: 0.277 | glycan array binding signal (z-score) [28]: -0.335 | glycan array binding signal (z-score) [29]: -0.358
